# From PubChem
# AMA1 RON2 block: disrupts binding of P. falciparum AMA1 to RON2; AlphaScreen AMA1-biotinylated RON2 peptide binding; Potency, µM (doses to about 58.2 µM), for the others: top-dose activity change, negative = inhibition, most hits filed as inhibitors; hit rate 0.2% among 360,000; AID 720542;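 note: 0% = vehicle wells and -100% = peptide control; nearly all actives have a fitted effect of over 45% in size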
#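 AMA1 (3D7) with his tag at 25 nM final met compounds first, then biotinylated RON2 peptide at 25 nM; detection used donor plus acceptor beads, 10 µg/mL apiece, read by AlphaScreen after 30 min at room temperature.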
# Pf growth 96h: inhibits malaria parasite growth, 96 h; Potency, µM (series often up to 28.7 µM), for the others: at the top dose activity change, negative = inhibition, hits mostly inhibitors; hit rate 6.9% among 320,000; P. falciparum luciferase reporter growth, 96 h; AID 504834; note: % is set by controls: 0 for no effect and ±100 for the full control effect
#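 Cell-based qHTS: luciferase-tagged P. falciparum in erythrocytes (2% hematocrit, 0.05% parasitemia final) incubated with compounds for 96 hours, 37 C, 5% CO2; luciferase detection reagent then added and luminescence measured.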
# Sm TGR block: blocks Schistosoma mansoni thioredoxin glutathione reductase. AID 485364. Q962Y6. purified TGR, DTNB reduction, TNB absorbance 405 nm. hit rate 3% among 360,000. Potency, µM (titrated, usually from 114 µM), without a hit: at the highest dose activity change, negative = inhibition, usual class: inhibitors; note: % is set by controls: 0 for no effect and ±100 for the full control effect; nearly all actives have a fitted effect of over 60% in size
#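 First, TGR (20 nM dispensed) and NADPH were mixed with compound. Second, a 15 min room-temperature incubation followed. Third, further NADPH and then DTNB were added to start the reaction. Finally, TNB absorbance was monitored kinetically.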
# Pf growth 48h: P. falciparum growth inhibition at 48 hours (one generation) | hit rate 5.9% among 310,000 | AID 504832 | Potency, µM (highest dose often 28.7 µM), inactives show top-dose activity change, negative = inhibition, most hits filed as inhibitors | P. falciparum luciferase growth in erythrocytes, 48 h; note: % is set by controls: 0 for no effect and ±100 for the full control effect
#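 Luciferase-expressing P. falciparum in infected erythrocytes (2% hematocrit, 0.1% parasitemia final) in RPMI 1640/0.5% Albumax were exposed to compound for 48 hours at 37 C, 5% CO2; growth read as luminescence.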
# NS1 inh: influenza NS1 inhibition; Potency, µM (titrated, usually from 46.1 µM), inactives show at the highest dose activity, positive = more growth; hit rate 0.4% among 270,000; AID 2326; calls by dose curve; note: actives are rising curves; nearly all actives have a fitted effect of over 50% in size
#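 Recovery from NS1-induced slow growth read by OD600 in budding yeast switched to galactose assay medium (pH 6.0, -URA) at 1:100 dilution. Compound 23 nl per well; the matching strain lacking NS1 serves as control.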
# Starred values were filed as active, the others as inactive; ? = inconclusive; . = no result shown; [ ] = dose if it differs, or a comment. In the library only some 11% were active in any assay of this set; here they are far more common. Unless noted, calls come from the whole dose curve; as a rule, active = well fitted curve in the direction sought with a large enough effect; inconclusive = small, poorly fitted or top-dose-only effect, or another doubt; inactive = no such curve, though single readings can be large; an effect the other way counts as inactive or inconclusive. Potency is the fitted concentration of half-maximal effect.
SMILES,AMA1 RON2 block,Pf growth 96h,Sm TGR block,Pf growth 48h,NS1 inh
CN(C)c1ccc(C(CNC(=O)COc2ccc(Cl)cc2)N2CCCC2)cc1 (centres undefined),-20.2%,6.57µM*,-16.9%,-17.6%,-0.9%
COc1ccc(C(c2nnnn2C2CCCC2)N2CCC(C)CC2)c(OC)c1 (centres undefined),0.5%,3.4%,-0.6%,11.7µM*,-18.2%
COc1ccc(-c2cc(C(F)F)n3ncc(C(=O)Nc4c(C)n(C)n(-c5ccccc5)c4=O)c3n2)cc1,-5.8%,18.2%,5.3%,?,6.2%
Cc1cccc(C)c1OCC(O)CN(Cc1ccccc1O)C1CCCCC1 (centres undefined),-5.5%,0.262µM*,-8.4%,0.262µM*,.
Cc1sc(NC(=O)Cn2[nH]c(=O)c3ccccc3c2=O)nc1-c1ccccc1,55.5%,11.7µM*,-10.7%,?,?
O=C(c1ccc(Cl)cc1)[C@@H]1[C@@H]2C(=O)N(c3ccccc3)C(=O)[C@@H]2C2c3ccccc3C=NN21 (some centres undefined),14.3%,-3.3%,-9.4%,18.8%,?
Cn1cccc1/C=C1\SC(=Nc2ccc(O)cc2)NC1=O,-5.3%,?,-26.3%,?,3.1%
NCCc1nc(-c2ccccc2)cs1,0.6%,13.1µM*,4.5%,-4.6%,.
CCN1c2ccccc2-c2nc3ccccc3n2C1c1ccncc1 (centres undefined),7.4%,10.4µM*,0.0%,5.22µM*,-131.9%
CCOc1ccc2ccccc2c1C1NC(=S)N(C)C(C)=C1C(=O)OC (centres undefined),1.9%,3.29µM*,-2.0%,?,23.8%
CC(=O)c1cn(CC(=O)NCc2ccco2)c2ccccc12,-18.0%,?,0.5%,67.1%,-8.3%
COc1ccc(CCNC(=O)c2cc(COc3c(C)cccc3C)on2)c(OC)c1,-7.3%,-20.1%,-5.1%,1.2%,3.5%
O=C(NCc1cccs1)c1ccc(Cl)c(S(=O)(=O)N2CCCC2)c1,1.0%,?,-6.4%,0.329µM*,.
COc1ccccc1N1CCN(c2ncnc3n[nH]c(Br)c23)CC1,55.0%,.,.,.,.
CC(C)(C#CC(=O)O)OOC(c1ccccc1)(c1ccccc1)c1ccccc1,-1.1%,8.28µM*,2.6%,11.7µM*,7.6%
O=C(O)COc1ccccc1/C=N/NC(=O)CSc1nnc(SCc2ccccc2)s1,66.5%,19.5%,16.8%,14.0%,13.1%
CC(C)(C)OC(=O)N1CCCC(C(=O)Nc2cccc(C(=O)N3CCCCC3)c2)C1 (centres undefined),14.9%,.,.,.,.
Cc1ccc(C=C2C(=O)c3ccccc3C2=O)o1,-9.7%,?,-28.0%,?,-5.1%
CCCCc1cc(=O)oc2c(CN3CCCC3)c(O)ccc12,5.0%,?,-12.1%,?,6.4%
O=C(Nc1ccccc1Cl)N(Cc1nc2ccccc2c(=O)[nH]1)Cc1cccs1,86.2%,?,-12.8%,?,8.8%
O=C(O)CC1(C(=O)O)CC2C=CC1C2 (centres undefined),2.2%,.,.,.,.
O=S1(=O)CC(O)C(Nc2ccccc2)C1 (centres undefined),-4.0%,17.2%,2.8%,-2.2%,0.9%
CC(=O)c1cccc(S(=O)(=O)N2CCn3cccc3C2C)c1 (centres undefined),-11.8%,-22.2%,31.6µM*,?,.
O=C1CCc2cc(S(=O)(=O)NCCc3ccc(Cl)cc3)cc3c2N1CC3,-7.9%,26.8%,2.5%,14.2%,.
CC(=O)N1c2c(cc(Br)cc2S(=O)(=O)Nc2ccc(OC(F)(F)F)cc2)CC1C (centres undefined),.,.,8.2%,.,.
SMILES,AMA1 RON2 block,Pf growth 96h,Sm TGR block,Pf growth 48h,NS1 inh
Cc1ccccc1C(=O)Nc1cccc(NC(=O)c2cccnc2)c1,14.3%,-1.2%,-11.3%,1.6%,6.4%
Fc1ccc(NC(=S)NCc2ccccc2)cc1,6.6%,14.7µM*,0.4%,13.5%,26.2%
CCN1CCN(c2nc(-c3ccncc3)nc3ccccc23)CC1,.,7.38µM*,-22.1%,9.28µM*,-7.7%
Cc1ccc2oc(C(=O)Nc3c(C(=O)Nc4ccccc4)oc4ccccc34)cc(=O)c2c1,.,.,5.2%,.,.
O=C(CN1CCCN(S(=O)(=O)c2ccc(F)cc2)CC1)Nc1c(Cl)cccc1Cl,11.9%,5.3%,-28.2%,7.7%,-16.9%
CCN(CC)c1ccc(/C=C(/C#N)C(=O)NC(C)C)o1,-19.4%,?,.,-9.5%,-0.1%
COc1ccc(N2CC(C(=O)NCCc3ccc(Cl)cc3)CC2=O)c(OC)c1 (centres undefined),0.0%,11.4%,-1.1%,?,.
O=C1CC(C(=O)N2CCCc3ccccc32)CN1c1ccc(Cl)cc1 (centres undefined),-2.9%,?,-12.1%,-7.7%,-14.9%
CCC1CCCCN1S(=O)(=O)c1ccc(C(=O)Nc2sc3c(c2C(N)=O)CCC3)cc1 (centres undefined),.,.,35.5µM*,.,.
COc1cc(OC)cc(-c2c(C#Cc3ccsc3)c3cc(-c4cccc5[nH]ccc45)ccc3n2C)c1,0.7%,3.29µM*,-19.0%,11.7µM*,.
COc1ccc(OC)c(C2=NOC(C(=O)Nc3cc(C)on3)C2)c1 (centres undefined),-3.8%,0.0%,-0.4%,14.0%,-0.4%
O=S(=O)(Nc1ccc(N=Nc2ccc(O)c3ccccc23)cc1)c1ccccc1,?,5.22µM*,-12.3%,2.33µM*,?
Cc1ccc2c(c1)c1c3n2CCCN(Cc2ccccc2)C3CCC1 (centres undefined),3.6%,.,1.2%,0.928µM*,2.1%
CCC(=O)Nc1ccc(NC(=S)NC(=O)/C=C/c2ccco2)cc1,85.2%,310.2%,28.2µM*,-14.1%,12.3%
COc1ccc(C(=O)N2CCCCCCC2)cc1OC1CCN(C(C)C)CC1,0.0%,3.7µM*,-23.5%,12.2%,-4.4%
O=C1N(Cc2cccc(Cl)c2)C[C@@H]2C[C@@H](c3ccccn3)N3CCC[C@@]123,57.1%,?,10µM*,?,2.2%
CCn1cc(CN2CCC(C(=O)Nc3ccc(Oc4cccnc4)cc3)CC2)cn1,-2.0%,12.2%,-22.2%,13.1µM*,21.0%
O=C1C=C(c2cccc3c2sc2ccccc23)C[C@@H](c2ccc(F)cc2)C1,-5.9%,0.0%,5.4%,?,.
Cc1cccc(Sc2c([N+](=O)[O-])ncn2C)c1,5.2%,-9.3%,?,?,23.5%
Cc1cccc(COc2ccccc2C(=O)N(C)CC(=O)Nc2cccc(F)c2)c1,0.6%,4.15µM*,-4.2%,?,.
CCN1c2ccccc2N(C)C1(C)c1ccccc1 (centres undefined),31.6µM*,0.0%,35.5µM*,2.62µM*,21.6%
CC(C)COc1ccc(C(=O)N/C(=C\c2cccc([N+](=O)[O-])c2)C(=O)OC(C)C)cc1,-8.1%,12.7%,20.8%,0.147µM*,11.7%
